The list is not random: actives were taken first. Their share in the collection is about 5.8%.
SW480 rereplic: A quantitative high throughput screen for small molecules that induce DNA re-replication in SW480 colon adenocarcinoma cells | 1.8% of 340,000 active | SW480 DNA re-replication, Hoechst DNA content imaging, 48 h | Potency, µM (top dose mostly 46.1 µM), usual class: activators; note: nearly all actives have a fitted effect of over 55% in size
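First, 250 cells per well were seeded. Next, compound or vehicle (23 nL) was pinned in, plates sat 48 hr at 37 C. Finally Hoechst was added for 40 min before fluorescence scanning.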
KB-V1 cytotox: qHTS assay for MDR1-selective chemotherapeutics: Primary screen using the drug-selected MDR subline cells KB-V1. Potency, µM (titrated, usually from 46.1 µM), actives largely listed as cytotoxic. KB-V1 MDR cells viability, CellTiter-Glo, 72 h. 3.4% of 400,000 active. AID 1347076, 2019; note: nearly all actives have a fitted effect of over 60% in size
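KB-V1, DMEM (no phenol red) + 10% FBS; cpd pin-transferred, titration series; 72 h, 37 degrees C; CellTiter-Glo, luminescence. Data normalized, curve-fit.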
KB-3-1 cytotox: qHTS assay for MDR1-selective chemotherapeutics: Primary screen using the parental adenocarcinoma cell KB-3-1 | KB-3-1 viability, CellTiter-Glo ATP luminescence, 72 h | Potency, µM (titrated, usually from 46.1 µM), most hits filed as cytotoxic | 1.4% of 400,000 active | AID 1347075, 2019; note: nearly all actives have a fitted effect of over 60% in size
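Screening of KB-3-1 cells (DMEM, 10% FBS, phenol-red free) ran from lowest to highest compound concentration; after 72 h at 37 °C viability was read luminescently and curves fitted.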
PINK1 modulator: A Quantitative High throughput Screen to Identify Chemical Modulators of PINK1 Expression. Potency, µM (top dose mostly 76.6 µM), hits mostly activators. AID 624263, 2012. 0.2% of 410,000 active. PINK1 immunofluorescence, high-content cytometry, 24 h; active = well fitted activation curve with a large enough effect; inconclusive = small, poorly fitted or top-dose-only effect; cell line not stated here; note: nearly all actives have a fitted effect of over 65% in size
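A stable cell line was treated with compounds at 5 concentrations for 24 hours, with CCCP as control. PINK1 levels and mitochondrial localization were measured by immunofluorescence with mitochondrial, cell and nuclear markers after fixation, read by laser-scanning cytometry.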
12-LOX inh: Primary qHTS assay for inhibitors of human arachidonate 12S-lipoxygenase (ALOX12): Round 2; 1.1% of 580,000 active; purified 12hLO, xylenol orange hydroperoxide absorbance; AID 1671190, 2021; Potency, µM (titrated, usually from 108 µM), usual class: inhibitors; Polyunsaturated fatty acid lipoxygenase ALOX12 (Homo sapiens), P18054
Target sequence (P18054 whole entry, looked up): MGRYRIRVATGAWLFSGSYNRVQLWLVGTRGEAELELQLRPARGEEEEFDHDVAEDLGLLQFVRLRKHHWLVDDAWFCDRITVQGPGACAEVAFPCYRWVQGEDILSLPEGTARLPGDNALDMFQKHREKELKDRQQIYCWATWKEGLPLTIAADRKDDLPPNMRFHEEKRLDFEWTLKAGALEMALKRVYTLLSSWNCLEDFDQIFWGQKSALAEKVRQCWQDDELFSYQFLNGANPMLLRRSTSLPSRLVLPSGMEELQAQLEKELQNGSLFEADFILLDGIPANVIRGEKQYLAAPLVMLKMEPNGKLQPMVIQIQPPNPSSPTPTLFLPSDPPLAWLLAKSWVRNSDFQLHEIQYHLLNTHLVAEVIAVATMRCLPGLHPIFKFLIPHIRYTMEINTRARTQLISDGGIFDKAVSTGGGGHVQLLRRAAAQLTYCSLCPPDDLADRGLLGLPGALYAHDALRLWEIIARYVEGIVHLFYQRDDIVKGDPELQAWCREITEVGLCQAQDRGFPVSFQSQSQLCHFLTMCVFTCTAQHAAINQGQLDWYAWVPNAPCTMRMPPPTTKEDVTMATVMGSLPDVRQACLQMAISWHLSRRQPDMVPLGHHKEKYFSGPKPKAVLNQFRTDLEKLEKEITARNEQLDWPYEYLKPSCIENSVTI
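Purified human 12hLO (150 nM final) in 25 mM Hepes, 0.01% Triton X-100, pH 7.0 was preincubated 15 min at room temperature with compound. Then 40 uM arachidonic acid was added, 30 min. Hydroperoxide was read by Fe-XO absorbance ratio 573/405 nm.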
MCF10A rerep: A quantitative high throughput screen for small molecules that induce DNA re-replication in MCF 10a normal breast cells. AID 624296, 2012. 2.9% of 350,000 active. Potency, µM (top dose mostly 46.1 µM), hits mostly activators. MCF 10A DNA re-replication, Hoechst nuclear intensity, 48 h; note: nearly all actives have a fitted effect of over 50% in size
A number is an active result; i = inactive; ? = inconclusive; nt = no result given; ! = not confirmed by another sample. Unless noted, calls come from the whole dose curve; as a rule, active = well fitted curve in the direction sought with a large enough effect; inconclusive = small, poorly fitted or top-dose-only effect, or another doubt; inactive = no such curve, though single readings can be large; an effect the other way counts as inactive or inconclusive.

SMILES	SW480 rereplic	KB-V1 cytotox	KB-3-1 cytotox	PINK1 modulator	12-LOX inh	MCF10A rerep
O=C(Cn1ncc2c3ccccc3n(Cc3ccccc3F)c2c1=O)NCCCN1CCCC1=O	i	?	6.5µM	i	i	i
CC1CCCN(c2ccc([N+](=O)[O-])cc2C(=O)c2ccccc2)C1 (centres undefined)	4.11µM	i	?	i	i	?
CNC(=O)C(C)c1ncc(C(F)(F)F)cc1Cl (centres undefined)	i	i	i	i	i	i
CC1(C)C2([N+](=O)[O-])CN3CC1([N+](=O)[O-])CN(C2)C3C(O)C(O)C(O)CO (centres undefined)	10µM	i	i	i	i	i
COc1ccc(C2CC(c3cccc(Br)c3)=NN2c2ccc(S(N)(=O)=O)cc2)cc1 (centres undefined)	?	?	?	i	?	?
COc1ccc(-c2cn3c(C)c(C(=O)NCCN4CCOCC4)sc3n2)cc1	i	12µM	i	i	i	i
Cc1cccc(OCC(=O)Nc2ccc(S(=O)(=O)Nc3onc(C)c3C)cc2)c1C	i	i	i	i	39.8µM!	i
CCCCCCCn1c(=O)c(C(=O)OC)c(N)c2ccccc21	i	15µM	i	i	i	i
O=C1c2ccccc2C(=O)N1CCc1csc(-c2cccc(Cl)c2)n1	i	?	i	i	i	?
Cc1ccc(CN2CC34C=CC(O3)C(C(=O)NCc3ccco3)C4C2=O)cc1 (centres undefined)	i	18.4µM	i	i	?	i
CNC(=O)c1cc(-c2ccccc2)cc2c1OCCN2Cc1cccnc1	nt	nt	nt	nt	i	nt
S=C(NCCSc1ccc(Cl)cc1)Nc1cccc(Cl)c1	nt	nt	nt	nt	35µM	nt
Cn1cnc([N+](=O)[O-])c1Cl	i	i	i	i	i	?
CCOC(=O)c1cc(C2(O)CCOC(C)(C)C2)on1 (centres undefined)	nt	nt	nt	nt	i	nt
O=C(Cn1ccc(C(F)(F)F)n1)N=Nc1c(O)[nH]c2ccccc12	i	i	i	i	i	i
Cc1cc(Cl)ccc1OCCCc1n[nH]c(=S)n1Cc1ccco1	nt	nt	nt	nt	17.8µM	nt
CCn1cc(C(=O)OCC(=O)Nc2cccc(S(=O)(=O)N3CCOCC3)c2)c(=O)c2ccc(C)nc21	i	8.2µM	i	i	?	i
CCOC(=O)c1sc2nc(-c3ccco3)c3c(c2c1N)CC(C)(C)OC3	i	12µM	i	i	?	23µM
Cn1c(/N=C/c2ccc3c(c2)OCO3)nc2ccccc21	i	i	i	i	i	i
O=C(COC(=O)c1ccccc1Cc1ccccc1)Nc1ccc(SC(F)F)cc1	?	?	i	?	i	25.9µM
O=C(Nc1nccs1)c1cnccn1	i	i	i	i	i	i
O=C1CCC2(CCN(C/C=C/c3ccccc3)CC2)CN1CCCn1ccnc1	nt	nt	nt	nt	i	nt
Cc1c(CC(=O)O)c(=O)oc2cc(OCc3ccccc3Cl)ccc12	nt	nt	nt	nt	i	nt
Oc1ccc(O)c(C=NNC(=S)NC2CC3CC2C2C=CCC32)c1 (centres undefined)	nt	?	?	i	?	nt
Cc1c(Cl)cccc1N1CC(c2nc3ccccc3n2C(C)C)CC1=O (centres undefined)	nt	nt	nt	nt	i	nt
Oc1cc(NCCN2CCOCC2)cc2cccnc12	?	i	14.6µM	i	i	?
Cc1ccc(Cl)cc1NC(=O)Cn1cnc2c1c(=O)n(C)c(=O)n2C	nt	nt	nt	nt	i	nt
CC(Sc1ncnc2c1cnn2-c1ccccc1)C(=O)NCC1CCCO1 (centres undefined)	i	i	i	i	i	i
COC(=O)CN(C(=S)Nc1ccc(F)cc1)C1CC(=O)N(c2ccc(OC)cc2)C1=O (centres undefined)	i	?	i	?	32µM	i
